Measured potencies and affinities stand elsewhere. Activity calls are given as the source filed them.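 The calls were made as follows: active = toxic compound whose fitted half-effect dose of signal loss is at most twice its top tested dose; inconclusive = flat fit losing 30 to 70% signal, or poor fit; inactive = the rest.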
assay: cytotoxicity in HeLa cells, dose response, cytotoxicity control, cell-based, plate reader, dry powder (AID 651946); conditions: HeLa viability, ATP luminescence (CellTiter-Glo), 48 h; series mostly up to 26 µM

Row | SMILES | outcome
1 | COCCSc1nnc(-c2ccccc2)o1 | inactive
2 | c1ccc(CSc2nnc(-c3cccnc3)o2)cc1 | inactive
3 | Fc1cccc(-c2nnc(SCc3ccccn3)o2)c1 | inactive
4 | COc1cccc(CSc2nnc(-c3ccccc3)o2)c1 | inactive
5 | c1ccc(CSc2nnc(-c3cc4ccccc4o3)o2)cc1 | inactive
6 | c1ccc(-c2nnc(SCc3ccncc3)o2)cc1 | inactive
7 | c1ccc(CSc2nnc(-c3ccncc3)o2)cc1 | inactive
8 | Cc1ccccc1CSc1nnc(-c2ccccc2)o1 | inactive
9 | Clc1ccc(CSc2nnc(-c3ccccc3)o2)cc1 | inactive
10 | c1ccc(-c2nnc(SCCC3OCCCO3)o2)cc1 | inactive
11 | FC(F)(F)Oc1cccc(-c2nnc(SCc3ccccc3)o2)c1 | inactive
12 | COc1ccc(-c2nnc(SCc3ccccn3)o2)cc1 | inactive
13 | FC(F)(F)Oc1cccc(CSc2nnc(-c3ccccc3)o2)c1 | inactive
14 | O=C(Cc1ccccc1)C(C(=O)c1nnc(-c2ccccc2)o1)c1ccccc1 (stereo unspecified) | inactive
15 | [O-][n+]1ccccc1CSc1nnc(-c2ccccc2)o1 | inactive
16 | c1ccc(CSc2nnc(-c3cccs3)o2)cc1 | inactive
17 | FC1(F)CN(CCSc2nnc(-c3ccccc3)o2)C1 | inactive
18 | c1ccc(-c2nnc(SC3CCCCC3)o2)cc1 | inactive

Row | SMILES | outcome
19 | O=C(Cc1ccccc1)c1nnc(-c2ccccc2)o1 | inactive
20 | Fc1ccc(-c2nnc(SCc3cn(Cc4ccccc4)nn3)o2)cc1 | inactive
21 | Cc1cccc(-c2nnc(SCc3ccccc3)o2)c1 | inactive
22 | Cc1nnc(SCc2ccccc2)o1 | inactive
23 | c1ccc(CNc2nnc(-c3ccccc3)o2)cc1 | inactive
24 | Fc1ccc(CSc2nnc(-c3ccc(Cl)cc3)o2)cc1 | inactive
25 | c1ccc(CSc2nnc(-c3ccco3)o2)cc1 | inactive
26 | c1ccc(CSc2nnc(-c3ccc(-c4ccccc4)cc3)o2)cc1 | inactive
27 | FC(F)(F)c1cccc(CSc2nnc(-c3ccccc3)o2)c1 | inactive
28 | CS(=O)(=O)c1ccccc1CSc1nnc(-c2ccccc2)o1 | inactive
29 | CS(=O)(=O)c1cccc(-c2nnc(SCc3ccccc3)o2)c1 | inactive
30 | c1ccc(-c2nnc(SCCN3CCN(c4ccccc4)CC3)o2)cc1 | inactive
31 | Fc1ccc(-c2nnc(SCc3ccccc3)o2)cc1 | inactive
32 | N#Cc1ccccc1CSc1nnc(-c2ccccc2)o1 | inactive
33 | c1ccc(-c2nnc(SCCN3CCCC3)o2)cc1 | inactive
34 | Fc1ccc(Cn2cc(CSc3nnc(-c4ccc(F)cc4)o3)nn2)cc1 | inactive
35 | N#Cc1ccc(CSc2nnc(-c3ccccc3)o2)cc1 | inactive
36 | c1ccc(Cn2cc(CSc3nnc(C4CCC4)o3)nn2)cc1 | inactive
